Screening data as filed in PubChem BioAssay.
Shown are actives, neighbours in structure and some others; about 8% of the full set was active somewhere.
KB-V1 cytotox = kills drug-selected multidrug resistant KB-V1 cells | KB-V1 MDR cells viability, CellTiter-Glo, 72 h | Potency, µM (doses to about 46.1 µM), hits mostly cytotoxic | 400,000 tested, 3.4% active; further: on the % scale 0 is the no-effect control and ±100 the full control effect; nearly all actives have a fitted effect of over 60% in size
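qHTS viability screen in drug-selected KB-V1 MDR cells: 72 h compound treatment at 37 degrees C, ATP luminescence end point.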
HT1080 IDH1KD tx = HT-1080 IDH1 knockdown cell toxicity (counter line); HT-1080 IDH1 knockdown viability, ATP luminescence, 48 h; Potency, µM (series often up to 46.1 µM), for inactives: top-dose activity, negative = toxicity, hits mostly cytotoxic; 360,000 tested, 2% active;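 further: 0% = DMSO wells and -100% = cell-free medium wells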
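Luminescent ATP read-out (CellTiter-Glo, 10 min at room temperature) after 48 h compound exposure at 37 °C gave viability of IDH1-knockdown HT-1080 cells. Activity was normalised to DMSO and cell-free wells, then fitted as concentration-response curves.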
HT1080NT lethal = kills 2HG-producing HT-1080-NT fibrosarcoma cells; 360,000 tested, 1.6% active; AID 686970; Potency, µM (titrated, usually from 46.1 µM), without a hit: at the top dose activity, negative = less viability, hits mostly cytotoxic; HT-1080-NT fibrosarcoma viability, CellTiter-Glo ATP luminescence, 48 h;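 further: NT is the 2HG producing partner of a matched IDH1 knockdown line; 0% = DMSO-treated cells and -100% = media-only wells without cells; nearly all actives have a fitted effect of over 55% in size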
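750 cells/well, RPMI + 5% FBS; 2 h settle, compound pin-transfer, 48 h at 37 degrees C. CellTiter-Glo 10 min RT, luminescence. Normalized to DMSO and media-only wells.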
KB-3-1 tox = kills parental KB-3-1 adenocarcinoma cells; KB-3-1 viability, CellTiter-Glo ATP luminescence, 72 h; Potency, µM (doses to about 46.1 µM), actives largely listed as cytotoxic; 400,000 tested, 1.4% active; further: on the % scale 0 is the no-effect control and ±100 the full control effect; nearly all actives have a fitted effect of over 60% in size
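Cytotoxicity measured as CellTiter-Glo luminescence after 72 h at 37 C. Compound titrations were pinned onto drug-naive KB-3-1 parental adenocarcinoma cells grown in DMEM with 10% FBS, and normalized data fitted to concentration-response curves.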
SW480 rerep = induces DNA re-replication in SW480 colon adenocarcinoma cells. Potency, µM (series often up to 46.1 µM), inactives show at the highest dose re-replication activation, usual class: activators. 340,000 tested, 1.8% active. SW480 DNA re-replication, Hoechst DNA content imaging, 48 h. AID 624297; further: % of control where 0% means no effect; nearly all actives have a fitted effect of over 55% in size
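250 cells/well; 23 nL cpd via pin tool; 48 hr, 37 C, 5% CO2; Hoechst 40 min; imager read of total nuclear intensity, ex 405/em 500-530 nm.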
MCF10A rerep = inducers of DNA re-replication in MCF 10A breast cells; MCF 10A DNA re-replication, Hoechst nuclear intensity, 48 h; AID 624296; Potency, µM (series often up to 46.1 µM), for inactives: top-dose activity, positive = re-replication, hits mostly activators; 350,000 tested, 2.9% active; further: % of control where 0% means no effect; nearly all actives have a fitted effect of over 50% in size
An asterisk follows results filed as active; [ ] = dose if it differs, or a comment. The call rests on the fitted dose curve; in most records, active means well fitted curve in the direction sought with a large enough effect; inconclusive means small, poorly fitted or top-dose-only effect, or another doubt; inactive means no such curve, though single readings can be large; an effect the other way counts as inactive or inconclusive. Potency means the concentration at half of the fitted maximal effect.

Results for Cc1ccc(OCCSc2nc3ccccc3n2CC(=O)N2CCCCC2)cc1C ?
KB-V1 cytotox: inactive; KB-3-1 tox: inactive

Results for CC#CC[N+](C)(C)CCCCCCCCCC ?
KB-V1 cytotox: inactive; HT1080 IDH1KD tx: inconclusive; HT1080NT lethal: -27%; KB-3-1 tox: 5.8µM*; SW480 rerep: 21%; MCF10A rerep: 0%

How did COc1ccc(N2CCN(C(=O)C3CCN(S(=O)(=O)c4cccc5nonc45)CC3)CC2)cc1 do in these assays?
KB-V1 cytotox: inactive; KB-3-1 tox: inactive

Results for Cc1cc(N/N=C/c2cccc([N+](=O)[O-])c2)nc(-n2nc(C)cc2C)n1 ?
KB-V1 cytotox: inconclusive; HT1080 IDH1KD tx: 15%; HT1080NT lethal: 0%; KB-3-1 tox: inconclusive; SW480 rerep: 3.7µM*; MCF10A rerep: inconclusive

Results for C=CCn1c(-c2ccc(OC)c(OC)c2)n[nH]c1=S ?
KB-V1 cytotox: 16µM*; HT1080 IDH1KD tx: 11%; HT1080NT lethal: 6%; KB-3-1 tox: inconclusive; SW480 rerep: -3%; MCF10A rerep: -3%

Results for CCC(C)(C(=O)NC1CCCC1)N(CC1CCCO1)C(=O)c1ccc2c(c1)OCO2 (stereo not given) ?
KB-V1 cytotox: inactive; HT1080 IDH1KD tx: 14%; HT1080NT lethal: 1%; KB-3-1 tox: inactive; SW480 rerep: 0%; MCF10A rerep: 36%[0.0737 µM]

What do the screens show for `Cc1cc(C)nc(N2CCCC(C(=O)NCCc3ccc(F)cc3)C2)n1` (stereo not given)?
KB-V1 cytotox: 18µM*; HT1080 IDH1KD tx: -11%; HT1080NT lethal: 7%; KB-3-1 tox: inactive; SW480 rerep: -1%; MCF10A rerep: 3%

What do the screens show for `CCc1cc(C(=O)Nc2cc(S(=O)(=O)N(CC)CC)ccc2N2CCN(C)CC2)sc1C`?
KB-V1 cytotox: inactive; HT1080 IDH1KD tx: -7%; HT1080NT lethal: -9%; KB-3-1 tox: inactive; SW480 rerep: 1%; MCF10A rerep: -7%

Results for COc1ccc(/C=C2\SC(=O)N=C2N)cc1OC ?
KB-V1 cytotox: inactive; HT1080 IDH1KD tx: -13%; HT1080NT lethal: -15%; KB-3-1 tox: inactive; SW480 rerep: -7%; MCF10A rerep: 1%

What do the screens show for `C/C(=N\NC(=O)c1nnn(-c2nonc2N)c1CN(C)c1ccccc1)c1ccccn1`?
KB-V1 cytotox: inconclusive; HT1080 IDH1KD tx: inconclusive; HT1080NT lethal: inconclusive; KB-3-1 tox: 5.8µM*; SW480 rerep: 7%; MCF10A rerep: inconclusive

Results for CC1=CC(O)=NS(=O)(=O)O1 ?
KB-V1 cytotox: inactive; KB-3-1 tox: inconclusive

Results for Nc1cc[n+](CC(=O)Nc2ccccc2)cc1 ?
KB-V1 cytotox: inactive; HT1080 IDH1KD tx: -8%; HT1080NT lethal: 1%; KB-3-1 tox: inactive; SW480 rerep: -3%; MCF10A rerep: 6%

What do the screens show for `CCN(C(=O)Cn1c(C(=O)OC)cc2oc3ccccc3c21)c1cccc(C)c1`?
KB-V1 cytotox: inactive; KB-3-1 tox: inactive

What do the screens show for `Cn1c(C(=O)NCCCN2CCN(c3ccccc3F)CC2)cc2c(=O)[nH]c3ccccc3c21`?
KB-V1 cytotox: inconclusive; HT1080 IDH1KD tx: -21%; HT1080NT lethal: -19%; KB-3-1 tox: inactive; SW480 rerep: 16%; MCF10A rerep: 23µM*

Results for Cc1ccc(S(=O)(=O)N2CCCOC2CNC(=O)C(=O)NCCC2=CCCCC2)cc1 (stereo not given) ?
KB-V1 cytotox: 2.9µM*; HT1080 IDH1KD tx: -19%; HT1080NT lethal: -5%; KB-3-1 tox: inconclusive; SW480 rerep: 4%; MCF10A rerep: 8%

What do the screens show for `O=C(c1ccc2c(c1)N(Cc1ccc(Cl)cc1)C(=O)c1ccccc1S2=O)N1CCOCC1` (stereo not given)?
KB-V1 cytotox: inactive; KB-3-1 tox: inactive

How did NC(=O)CSc1nc2ccccc2n1Cc1ccccc1 do in these assays?
KB-V1 cytotox: inactive; HT1080 IDH1KD tx: 2%; HT1080NT lethal: -4%; KB-3-1 tox: inactive; SW480 rerep: -2%; MCF10A rerep: 1%

How did COc1ccccc1Cc1c(-c2ccc(F)cc2)nc2ccc(Cl)cn12 do in these assays?
KB-V1 cytotox: inactive; HT1080 IDH1KD tx: 1%; HT1080NT lethal: -1%; KB-3-1 tox: inactive

Results for COc1ccc(OCC2c3cc(OC)c(OC)cc3CCN2C(=O)c2ccc(F)cc2)cc1 (stereo not given) ?
KB-V1 cytotox: inactive; KB-3-1 tox: inactive

Results for CCOC(=O)Cc1csc(NC(=O)CSc2nnc(-c3ccc(NS(=O)(=O)CC)cc3)o2)n1 ?
KB-V1 cytotox: inactive; HT1080 IDH1KD tx: 8%; HT1080NT lethal: 0%; KB-3-1 tox: inactive; SW480 rerep: 4%; MCF10A rerep: 19%

How did CC(=O)Nc1cccc(-c2ccnc3c2CC(C)(C(=O)Nc2ccc(Cl)cc2)O3)c1 (stereo not given) do in these assays?
KB-V1 cytotox: inconclusive; HT1080 IDH1KD tx: 4.1µM*; HT1080NT lethal: 9.2µM*; KB-3-1 tox: 2.3µM*

How did CCC(=O)Nc1nc2ccc3sc(C)nc3c2s1 do in these assays?
KB-V1 cytotox: inconclusive; HT1080 IDH1KD tx: inconclusive; HT1080NT lethal: -22%; KB-3-1 tox: inconclusive; SW480 rerep: -3%; MCF10A rerep: -7%

Results for Cc1ccc(S(=O)(=O)Nc2ccccc2/C=N/c2nc3ccccc3n2C)cc1 ?
KB-V1 cytotox: inactive; HT1080 IDH1KD tx: 21µM*; HT1080NT lethal: inconclusive; KB-3-1 tox: inconclusive; SW480 rerep: 5%; MCF10A rerep: 13µM*

How did COCCN(CC(=O)Nc1ccccc1C(F)(F)F)C(=O)/C=C/c1cc(Cl)c2c(c1)OCO2 do in these assays?
KB-V1 cytotox: inactive; HT1080 IDH1KD tx: -5%; HT1080NT lethal: -3%; KB-3-1 tox: inactive; SW480 rerep: -14%; MCF10A rerep: -3%

What do the screens show for `Cc1cc(NC(=O)/C(C#N)=C/c2ccc(-c3ccc(SC(F)F)cc3)o2)n(-c2ccccc2)n1`?
KB-V1 cytotox: inactive; HT1080 IDH1KD tx: 4%; HT1080NT lethal: 7%; KB-3-1 tox: inactive; SW480 rerep: inconclusive; MCF10A rerep: 5.8µM*

Results for Cc1ccc(NC(=O)CSc2nnc(-c3ccco3)c(-c3ccco3)n2)cc1 ?
KB-V1 cytotox: 5.2µM*; HT1080 IDH1KD tx: 5.2µM*; HT1080NT lethal: 7.3µM*; KB-3-1 tox: 5.8µM*; SW480 rerep: 16µM*; MCF10A rerep: 5.8µM*

How did C=CCN(CC=C)Cc1cc(=O)oc2ccc3ccccc3c12 do in these assays?
KB-V1 cytotox: inactive; HT1080 IDH1KD tx: inconclusive; HT1080NT lethal: inconclusive; KB-3-1 tox: inconclusive

Results for O=C(NC1CCCCC1)N1CCN(c2nc(-c3ccccc3)cs2)CC1 ?
KB-V1 cytotox: 12µM*; HT1080 IDH1KD tx: inconclusive; HT1080NT lethal: -25%; KB-3-1 tox: inactive; SW480 rerep: 1%; MCF10A rerep: inconclusive
